High-throughput results (PubChem BioAssay)
Tgondii IFNg = blocks Toxoplasma gondii growth in the presence of IFN-gamma; Toxoplasma gondii growth in IFN-gamma-treated host cells; stronger effect = lower value; activity change, negative = inhibition, % (no concentration beside the values); 69,000 tested, 3.8% active; AID 1259416; in the data active = activity change below about -70%, passing the limit was not always enough;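 note: host cells are HeLa cells infected with Toxoplasma gondii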
* hit, by the source's call. The sample as a whole holds a higher share of hits than the screen did.

SMILES	Tgondii IFNg
O=c1cc(-c2ccccc2)c2cc(Cl)c(O)cc2o1	-1
CN1C(=O)CC(c2ccccc2)C12CCN(Cc1cccs1)CC2 (stereo not given)	1
CCCc1cc(C(=O)N2CCc3onc(-c4cccc(F)c4)c3C2)ccn1	-29
O=C(O)CCNC(=O)c1ccccc1	11
CO[C@H]1CN(C)C(=O)c2ccc(NC(=O)Nc3cc(F)ccc3F)cc2OC[C@@H](C)N(C(=O)c2ccccn2)C[C@@H]1C	-88*
S=c1[nH]nc(-c2ccncc2)n1-c1cccc(Cl)c1	15
CN(C(=O)c1nccc2ccccc12)C1CCCN(C(=O)CNS(C)(=O)=O)CC1 (stereo not given)	7
C=CC(=O)Nc1ccc(OC)cc1	-14
COc1cc2nccc(Oc3ccc(NC(=O)NC4CC4)c(Cl)c3)c2cc1C(N)=O	-43
CCn1cc2c(n1)C(COC)CN(S(=O)(=O)c1cccc(C)c1)C2 (stereo not given)	42
O=C1CCC2(CCN(c3ncccn3)CC2)N1Cc1cccc(F)c1	-54
COCCN1C[C@@H]2[C@@H](C1)C(=O)N(C)C21CCN(C(=O)Nc2ccccc2Cl)CC1	30
CCOc1ccccc1CNC(=O)c1nc(Nc2ccc(CC)cc2)c2ccccc2n1	-52
CCCNC(=O)N(C)C[C@H]1Oc2cc(C#C[C@@H](C)O)ccc2S(=O)(=O)N([C@@H](C)CO)C[C@@H]1C	12
COc1ccc(-c2cnc3c(-c4cccc5ncccc45)cnn3c2)cc1	-23
C#CC1(OCC(O)CN2CCN(c3cccc(C(F)(F)F)c3)CC2)CCCCC1 (stereo not given)	-80*
COc1ccc(NC(=O)c2cncc(NS(=O)(=O)c3ccc(Br)cc3)c2)cc1	24
CCN1C(=O)CCC12CCN(c1ccc(C)nn1)CC2	23
Cc1cnc2c(C(=O)Nc3cccc(OCCN4CCOCC4)c3)cnn2c1	4
CS(=O)(=O)N1CCC(C(=O)NCCc2csc(-c3cccs3)n2)CC1	5
Cc1ccc(C(=O)N2CCC3(CC(OCC4CC4)CO3)C2)cn1 (stereo not given)	-43
O=C(CCCN1C(=O)c2cccc3cccc(c23)C1=O)OCc1ccc2c(c1)OCO2	-1
CCn1c(CCNC(=O)Cc2c(F)cccc2Cl)nnc1SC	-3
Cc1cccc(NC(=O)Cn2ncc3c(N4CCN(c5ccccn5)CC4)ncnc32)c1	88
Cc1nc(C(C)C)ncc1C(=O)N1CCc2c(nc(N(C)C)[nH]c2=O)C1	1
SMILES	Tgondii IFNg
COCCn1c(C(=O)N2CCCCO2)cc2c1c1ccccc1n2C	-36
O=S(=O)(C1CC1)N1CCC2(CN(c3ncccn3)C2)C1	-52
COc1ccc(CC(=O)Nc2ccc(-c3cnco3)cc2)cc1OC	71
COc1ccc(CCN(C)CCCC(C#N)(c2cc(OC)c(OC)c(OC)c2)C(C)C)cc1OC (stereo not given)	-47
COc1ccc(-c2cc(C(F)(F)F)nn2-c2nc(-c3ccc(C)cc3)cs2)cc1	28
Cc1cccc(-c2nc(C)c(CCNC(=O)C(=O)Nc3ccccc3F)s2)c1	61
Cn1nnnc1SCC(=O)N1CCOCC1	-3
Cn1cc(CN2CCC3(CC2)CCN(Cc2ccccn2)C3=O)cn1	1
CC(C)CC(=O)Nc1ccc(S(=O)(=O)N2CCC3(CC2)Nc2cc(F)ccc2-n2cccc23)cc1	-77*
CC(C)C[C@H](NC(=O)[C@H](Cc1ccccc1)NC(=O)c1cnccn1)B(O)O	-81*
COc1cccc(CC(=O)Nc2ccc(-c3nc(-c4ccc(C)cc4)co3)cc2)c1	1
COCCN1C(=O)CCc2cc(NC(=O)C3CC3)ccc21	45
Cc1ccc(-c2nc3c(s2)CN(C(=O)Nc2cc(C)ccc2C)CC3)cc1	-35
CC[C@@H](C(=O)[C@@H](C)[C@@H](O)[C@H](C)[C@@H]1O[C@@H]([C@@H](CC)C(=O)O)CC[C@@H]1C)[C@H]1O[C@]2(C=C[C@@H](O)[C@]3(CC[C@@](C)(C4CC[C@](O)(CC)[C@H](C)O4)O3)O2)[C@H](C)C[C@@H]1C (stereo not given in full)	-81*
N#Cc1cccc(-c2ccc(C3[C@@H]4CN(Cc5ccccc5)C[C@H]3N4)cc2)c1 (stereo not given in full)	-21
CCN1c2cc(C)ccc2-n2cccc2C12CCN(C(=O)Nc1cccc(F)c1)CC2	-85*
Cc1cc2oc(=O)cc(C)c2cc1NC(=O)c1cnc(CN2CCCC2)s1	9
C[C@H](CO)N1C[C@H](C)[C@H](CN(C)C(=O)[C@@H](Cc2ccccc2)N(C)C)OCc2ccccc2-c2c(n(C)c3ccccc23)C1=O	-72*
COc1ccc(-c2nnc(-c3nc(Nc4cccc(OC)c4)c4ccccc4n3)o2)cc1	101
CC(C)NC(=O)N1CCC2(CC1)CC(=O)N(c1cccnc1)c1ccccc12	4
COc1ccc(CNC(=O)c2nc(N3CCCC3)c3ccccc3n2)cc1	-24
COc1ccc(CNCCCSc2ncccn2)cc1	20
